LMNA splice mod – LMNA splicing modulation; HeLa LMNA splicing GFP/RFP minigene ratio, 48 h; Potency, µM (highest dose often 46.1 µM), without a hit: top-dose ratio change, negative = inhibition, most hits filed as inhibitors; 200,000 compounds, 0.01% hits; active = well fitted inhibition curve with a large enough effect in the signal ratio, with a control signal flat, not every such curve was filed as active; inconclusive = small, poorly fitted or top-dose-only effect, or effect the other way, or a change in a side signal; the % refers to the signal ratio; also: % is scaled to controls: 0 for no effect and ±100 for the full control effect
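S3 HeLa stable clones carrying a lamin A-EGFP splicing minigene plus DsRed2 were seeded at 600 cells/well in Opti-MEM with 2% FBS, pin-dosed and incubated 48 h at 37°C. Acumen cytometry (488 nm) gave the GFP/RFP total-intensity ratio.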
KDM4E inh – inhibitors of human JMJD2E histone demethylase; JMJD2E catalytic domain, FDH-coupled NADH fluorescence (FDH is formaldehyde dehydrogenase); Potency, µM (titrated, usually from 57.1 µM), for the others: at the top dose activity change, negative = inhibition, hits mostly inhibitors; 230,000 compounds, 1.6% hits; AID 2147;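 also: 0% = wells with enzyme and -100% = buffer wells without enzyme; nearly all actives have a fitted effect of over 50% in size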
Target sequence (B2RXH2 1-337 limits assumed): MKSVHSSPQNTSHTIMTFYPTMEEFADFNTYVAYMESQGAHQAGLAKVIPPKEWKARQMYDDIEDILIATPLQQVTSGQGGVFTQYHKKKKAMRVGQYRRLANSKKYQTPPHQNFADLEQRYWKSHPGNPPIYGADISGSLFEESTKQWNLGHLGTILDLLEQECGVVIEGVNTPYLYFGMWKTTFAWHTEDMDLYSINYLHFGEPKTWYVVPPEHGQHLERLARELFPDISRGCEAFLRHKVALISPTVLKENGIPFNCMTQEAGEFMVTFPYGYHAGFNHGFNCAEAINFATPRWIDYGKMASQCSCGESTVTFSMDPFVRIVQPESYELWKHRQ
ALDH1A1 block – ALDH1A1 (human) enzyme inhibition; P00352; Purified ALDH1A1, NADH fluorescence, propionaldehyde substrate; Potency, µM (series often up to 75.3 µM), inactives show top-dose activity, negative = inhibition, usual class: inhibitors; 220,000 compounds, 7.3% hits; AID 1030;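 also: plate controls were no enzyme wells and a reference inhibitor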
HPGD block – blocks human HPGD enzyme activity | P15428 | purified HPGD, NADH fluorescence kinetic, PGE2 substrate | Potency, µM, for inactives: top-dose activity change, negative = inhibition, usual class: inhibitors | 150,000 compounds, 4.3% hits; also: % is scaled to controls: 0 for no effect and ±100 for the full control effect
Target sequence (P15428 whole entry, looked up): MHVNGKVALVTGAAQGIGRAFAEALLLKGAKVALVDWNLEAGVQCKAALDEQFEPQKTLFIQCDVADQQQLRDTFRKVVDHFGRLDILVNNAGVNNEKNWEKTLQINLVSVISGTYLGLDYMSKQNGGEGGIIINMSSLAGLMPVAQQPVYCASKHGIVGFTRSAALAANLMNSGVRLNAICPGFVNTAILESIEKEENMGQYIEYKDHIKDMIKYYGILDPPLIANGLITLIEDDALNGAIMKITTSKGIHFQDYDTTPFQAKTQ
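NADH formation kinetics: reaction with 30 uM PGE2 and 1 mM NAD+ (final), 20 nM enzyme, Tris-HCl pH 8 with Tween 20, after 15 min compound preincubation at room temperature. Fluorescence change, last versus first of five reads.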
HTT cytoprotect – Huntington cell model cytoprotection by ATP luminescence | PC12 HTT-Q103 induced, cytoprotection, ATP luminescence, 40 h | Potency, µM (series often up to 56.4 µM), inactives show cytoprotection (ATP increase), hits mostly activators | 230,000 compounds, 0.14% hits; active = well fitted curve in the direction sought with a large enough effect; inconclusive = small, poorly fitted or top-dose-only effect, or another doubt; inactive = no such curve, though single readings can be large; an effect the other way counts as inactive or inconclusive; also: % of control where 0% means no effect; nearly all actives have a fitted effect of over 45% in size
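Huntington model: PC12 line, ecdysone-inducible HTTQ103 exon1–GFP, tebufenozide 100 nM. Test articles in a dose series. Endpoint luminescence from cellular ATP.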
HTT aggregate – reduces HttQ103-GFP aggregates in PC12 cells; AID 1688; 220,000 compounds, 1.1% hits; Potency, µM (top dose mostly 46.1 µM), without a hit: at the highest dose activity change, negative = inhibition, hits mostly inhibitors; PC12 HttQ103-GFP aggregates, Acumen cytometry, 40 h; active = well fitted curve in the direction sought with a large enough effect; inconclusive = small, poorly fitted or top-dose-only effect, or another doubt; inactive = no such curve, though single readings can be large; an effect the other way counts as inactive or inconclusive; also: % is scaled to controls: 0 for no effect and ±100 for the full control effect; nearly all actives have a fitted effect of over 60% in size
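Ecdysone-promoter PC12 model expressing HTT exon 1 Q103 fused to GFP, induced by tebufenozide at 100 nM final. Compounds titrated; aggregates sized 1–25 µm scored on a 488 nm laser cytometer.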
The depositor's hits bear a star; ? = inconclusive; . = no result given; [ ] = another dose, or the depositor's remark. Compounds with a hit are over-represented: about 9.2% of the library has one in this group of screens. Unless noted, calls follow the shape of the dose curve; as a rule, active = well fitted inhibition curve with a large enough effect (not every such curve was filed as active); inconclusive = small, poorly fitted or top-dose-only effect, or another doubt; inactive = no such curve, though single readings can be large or run the other way. Potency is read from the fitted curve at half-maximal effect.

SMILES	LMNA splice mod	KDM4E inh	ALDH1A1 block	HPGD block	HTT cytoprotect	HTT aggregate
FC(F)(F)c1cccc(NC(=S)Nc2ccc(Cl)c(Cl)c2)c1	.	-23%	13µM*	.	-5%[10 µM]	-8%[9.22 µM]
CC1=C(C)CC(C(=O)N2CCN(Cc3ccccc3)CC2)C(C(=O)O)C1 (centres undefined)	-6%	-13%	14µM*	-6%	5%	-7%
S=c1[nH]nc(CCc2ccc(Cl)cc2)o1	11%	-9%	?	-14%	.	9%
Cc1ccccc1OC(C)C(=O)NC1CCCC1 (centres undefined)	6%	0%	-3%	13µM*	2%	-12%
CCCCOc1ccc(C(=O)N2CCC(C)CC2)cc1	6%	-7%	-10%	1µM*	-11%	-28%
COc1ccc(CNC(=O)CN(Cc2ccccc2)C(=O)c2csnn2)cc1	9%	-5%	?	-6%	-9%	25%
O=C(COC(=O)c1ccc(NS(=O)(=O)c2cccs2)cc1)NCc1ccco1	.	-12%	.	.	-15%[10 µM]	10%[9.22 µM]
CCC(=O)NC(c1cccs1)c1cc([N+](=O)[O-])c2cccnc2c1O (centres undefined)	?	?	5%	-12%	-89%[10 µM]	?
COC(=O)C(NS(=O)(=O)c1ccc(C)cc1)c1ccccc1 (centres undefined)	10%[46 µM]	-4%	-16%	.	-47%	?
OCc1nc2ccccc2n1CC(O)Cn1ccc2ccccc21 (centres undefined)	?	-13%	22µM*	-18%	-4%	?
CC1CCCN(C(=O)CSc2nnc3n(C4CCCC4)c(=O)c4ccccc4n23)C1 (centres undefined)	4%	?	7.9µM*	20µM*	7%	12%
COc1cc(NS(=O)(=O)c2cc(Br)cc3c2N(C(C)=O)C(C)C3)cc(OC)c1 (centres undefined)	4%[46 µM]	.	.	.	.	.
O=C(N/C(=C/c1ccccc1)C(=O)N1CCCCCC1)c1ccccc1	.	-9%	?	.	-6%	0%
COc1cccc2cc(C(=O)OC3CCN(C)CC3)c(=O)oc12	-4%	-23%	-5%	-4%	-3%[10 µM]	-4%
CN(c1ccc(OCC(=O)N2CCCCC2)cc1)S(=O)(=O)c1cccs1	?	-1%	-6%	14µM*	0%	-27%
CC(=O)Nc1cc(C(=O)NCc2ccc(C)cc2)ccc1S(=O)(=O)c1ccc(Cl)cc1	-1%[46 µM]	.	.	.	.	.
CC(=O)c1ccccc1NCC(=O)Nc1ccc(C)cc1	.	4%	13µM*	.	-10%	14%
COc1ccc(NC(=O)CC2SC(N)=NC2=O)c([N+](=O)[O-])c1 (centres undefined)	.	?	25µM*	.	22%[10 µM]	11%[9.22 µM]
O=C(O)C(Cc1ccccc1)N1C(=O)/C(=C/c2cccc3ccccc23)SC1=S (centres undefined)	-9%	-2%	?	14µM*	0%[10 µM]	-6%
O=C(CSc1ncnc2sc3c(c12)CCC3)Nc1ccccc1C(=O)O	.	1%	.	.	8%[10 µM]	-4%[9.22 µM]
Oc1ccc(/C=N/NC2=NCCCCC2)cc1	6%	-22%	18µM*	?	14%	-9%[9.22 µM]
Cc1ccc2cccc(NC(=S)NC(=O)c3ccnn3C)c2n1	-8%	5%	10µM*	-2%	2%[10 µM]	5%
Oc1ccc(C(c2nnnn2C2CCCCC2)N2CCOCC2)cc1 (centres undefined)	19%[46 µM]	-14%	-17%	.	.	2.8µM*
Cc1ccccc1OCc1nnc(SCC(=O)Nc2ccc3c(c2)OCO3)n1C	24%	0%	8%	-16%	-28%	5%
COc1ccc(O[C@H]2C=C[C@@H](c3ccccc3)O[C@H]2COC(=O)NCc2cccc3ccccc23)cc1	.	.	6%[13.5 µM]	.	-43%[10 µM]	.
SMILES	LMNA splice mod	KDM4E inh	ALDH1A1 block	HPGD block	HTT cytoprotect	HTT aggregate
COc1cc2c(cc1OC)[C@H](C)N(CC1C(=O)O[C@@H]3C[C@@]4(C)CCC[C@H](C)[C@@]45OC5[C@H]13)CC2 (some centres undefined)	.	-16%	-3%	-2%	8.9µM*	.
O/N=C/c1ccn(-c2ccc(Br)cc2)c1	0%[46 µM]	7%	8%	.	14%[10 µM]	-11%
COc1ccc2nc(Nc3sc4c(c3C(N)=O)CCCC4)sc2c1	?	1%	8.9µM*	16µM*	12%[10 µM]	?
CCSc1nnc2n1C(C)(C)Cc1ccccc1-2	21%	-5%	-4%	-11%	-6%	-10%
COc1ccccc1N1CCN(C(CNS(=O)(=O)c2ccccc2)c2cccnc2)CC1 (centres undefined)	6%	10%	20µM*	-3%	12%[10 µM]	13%
O=C(CN(c1ccc(Cl)cc1)S(=O)(=O)c1ccc(Cl)c([N+](=O)[O-])c1)NCCc1ccc(F)cc1	?	4%	11%	-5%	20%[10 µM]	-7%
CC(C)(C)C1CCC(=NOC(=O)c2ccc(F)cc2)CC1 (centres undefined)	-14%[46 µM]	7%	-12%	.	16%[10 µM]	14%
O=C(O)/C=C\C(=O)N1Cc2cc3ccccc3nc2C1	.	.	-10%[13.5 µM]	-10%	-2%[10 µM]	.
Cc1ccc(CNC(=O)CCCOc2cc(=O)n(C)c3ccccc23)o1	-17%	-9%	20µM*	-23%	-10%[10 µM]	?
CC1=C(C(=O)N2CCOCC2)C(c2ccc(Cl)cc2)NC(=S)N1 (centres undefined)	?	-8%	-15%	.	-13%[10 µM]	-11%
COc1nccnc1NS(=O)(=O)c1ccc(N)cc1	?	.	.	.	?	1%
COc1cc(OC)c2c(c1Cl)O[C@@]1(C2=O)[C@H](C)CC(=O)C[C@@H]1OC	8%	?	?	-28%	-14%[40.3 µM]	.
O=C(/C=C/c1ccccc1)Nc1nnc(-c2ccco2)o1	?	?	?	.	-7%	13%
COC(=O)c1cc(=O)n(Cc2ccco2)c(=Nc2ccc(F)cc2)s1	.	-6%	11µM*	.	10%[10 µM]	-8%[9.22 µM]
S=C(NCc1ccco1)Nc1cc(-c2ccccc2)[nH]n1	?	-20%	1.1µM*	.	5%[10 µM]	10%
O=C(c1ccc(N2CCCC2=O)cc1)N1CCOCC1	-12%	3%	19%	22µM*	7%[10 µM]	7%
O=C(O)C1CCCN1C(=O)Nc1ccc(Cl)cc1 (centres undefined)	1%	4%	5%	-7%	.	17%
C=CCNc1nc2c3ccccc3n(C(C)=O)c2s1	8%	?	28µM*	-3%	-5%[0.074 µM]	?
CC(=O)c1cccc(NC(=S)NC(=O)c2ccccc2C)c1	23%[46 µM]	5%	?	.	-92%[10 µM]	?

Assay outcomes from PubChem.
